KB-V1 cytotox = kills drug-selected multidrug resistant KB-V1 cells; KB-V1 MDR cells viability, CellTiter-Glo, 72 h; Potency, µM (titrated, usually from 46.1 µM), actives largely listed as cytotoxic; 400,000 tested, 3.4% active; AID 1347076; further: on the % scale 0 is the no-effect control and ±100 the full control effect; nearly all actives have a fitted effect of over 60% in size
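Following 72 h at 37 degrees C with compound, KB-V1 cell viability was read by CellTiter-Glo luminescence, medium being phenol-red-free DMEM plus 10% FBS; concentration-response parameters came from normalized, curve-fitted qHTS data.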
S2 tox = reduces viability in counter-screen for ATXN expression inhibitors. S2 cells (HEK-293 line with an ATXN2-luciferase reporter) viability, CellTiter-Fluor protease fluorescence, 24 h. Potency, µM (highest dose often 56.7 µM), hits mostly cytotoxic. 400,000 tested, 0.49% active; further: nearly all actives have a fitted effect of over 40% in size
KB-3-1 cytotox = KB-3-1 parental cell cytotoxicity; KB-3-1 viability, CellTiter-Glo ATP luminescence, 72 h; Potency, µM (titrated, usually from 46.1 µM), most hits filed as cytotoxic; 400,000 tested, 1.4% active; further: on the % scale 0 is the no-effect control and ±100 the full control effect; nearly all actives have a fitted effect of over 60% in size
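KB-3-1 parental drug-naive adenocarcinoma cells in DMEM/10% FBS, incubated 72 h at 37 C with pin-transferred compounds across a concentration series. Viability by CellTiter-Glo luminescence; concentration-response curves fitted after normalization.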
ATXN2 expr inh = inhibitors of ATXN2 expression; 360,000 tested, 0.72% active; HEK-293 ATXN2-luciferase reporter, luminescence, 24 h; Potency, µM (series often up to 57 µM), without a hit: at the highest dose activity change, negative = inhibition, hits mostly inhibitors; further: on the % scale 0 is the no-effect control and ±100 the full control effect; nearly all actives have a fitted effect of over 55% in size
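ATXN2-luciferase reporter cells (luciferase flanked by upstream and downstream ATXN2 gene portions) were treated 24 h at 37 °C with compounds at up to 57 uM. SteadyGlo luminescence gave expression; GF-AFC fluorescence gave viability.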
TGFb inhibitor = blocks TGF-b signaling. HepG2 CAGA-GFP TGF-b/SMAD3 reporter, GFP fluorescence, 18 h; TGF-beta stimulated, 500 pg/mL final. Potency, µM (highest dose often 46.1 µM), inactives show at the top dose activity, negative = inhibition, actives largely listed as inhibitors. 410,000 tested, 1.2% active; further: on the % scale 0 is the no-effect control and ±100 the full control effect; nearly all actives have a fitted effect of over 65% in size
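HEPG2 CAGA-GFP cells (1000/well, DMEM with 1% FBS) were pre-incubated 2 h at 37 degrees C, given compound by pin tool, then stimulated with TGF-beta at 500 pg/mL final for 18 h before per-cell GFP fluorescence imaging.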
HepG2 tox = HepG2 cytotoxicity, counter-screen for TGF-b inhibitors. AID 588856. 410,000 tested, 0.76% active. Potency, µM (highest dose often 46.1 µM), for the others: top-dose activity change, negative = cytotoxicity, most hits filed as cytotoxic. HepG2 CAGA-GFP viability, ATP luminescence, 18 h
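HepG2 CAGA-GFP cells (1000/well, DMEM with 1% FBS) received compound, then TGF-beta at 500 pg/mL final, and were incubated 18 hours at 37 degrees C. Viability was read by CellTiter-Glo luminescence. Media-only wells were set as complete cell-killing and DMSO as no toxicity.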
An asterisk follows results filed as active; i = inactive; ? = inconclusive; nt = no result shown. The list is not random: actives were taken first. Their share in the collection is about 5.9%. The call rests on the fitted dose curve; in most records, active means well fitted curve in the direction sought with a large enough effect; inconclusive means small, poorly fitted or top-dose-only effect, or another doubt; inactive means no such curve, though single readings can be large; an effect the other way counts as inactive or inconclusive. Potency means the concentration at half of the fitted maximal effect.

SMILES	KB-V1 cytotox	S2 tox	KB-3-1 cytotox	ATXN2 expr inh	TGFb inhibitor	HepG2 tox
CCc1ccc(CNC(=O)C2CCN(c3nc4ccccc4nc3C(F)(F)F)CC2)cc1	nt	nt	nt	nt	16.8%	2.3%
Cc1nn(-c2ccc(F)cc2)c(-n2cccc2)c1C(=O)N1CCN(c2ccc(F)cc2)CC1	16.4µM*	?	?	-37.6%	18.4%	-15.6%
Cc1ccc(-n2c(SCC3CCCCO3)nnc2-c2ccco2)cc1 (stereo not given)	20.6µM*	i	?	-3.2%	14.7%	-4.4%
C=CC[C@@H](CC(=O)N(CCO)Cc1ccccc1)C(=O)N[C@H](COC(=O)[C@@H](CC=C)Cc1ccc(F)cc1)C(C)(C)C	i	?	?	0.0%	?	-8.8%
C[C@]12CC[C@@H]3c4ccc(O)cc4CC[C@H]3[C@H]1[C@@H](O)[C@@H](O)[C@H]2O	nt	nt	nt	20.0%	nt	nt
Clc1cccc(-c2nnnn2Cc2cccnc2)c1Cl	nt	nt	nt	-4.4%	nt	nt
CCSc1ncc(Cl)c(C(=O)N2CCN(c3ccccc3OC)CC2)n1	3.66µM*	?	6.51µM*	-13.4%	?	-35.8%
Cc1ccc(Cl)cc1NC(=O)C1CCN(S(=O)(=O)c2cccc3nonc23)CC1	i	?	i	-18.7%	-10.9%	-7.9%
O=C(N/N=C/c1cccc(F)c1)NC1CCCCC1	i	i	i	14.1%	?	-18.2%
O=C(Nc1ccc2oc(-c3ccc4ccccc4c3)nc2c1)c1ccc(Cl)c(Cl)c1	nt	nt	nt	nt	?	-5.4%
CCCCCCN1C[C@@H](n2cc(C3CC3)nn2)[C@H](O)C[C@@H]1c1ccc(C)cc1	i	20µM*	i	?	?	-118.8%
Cc1cccc(N2CCN(C(=O)c3ccc(Cl)c(S(=O)(=O)NCc4ccco4)c3)CC2)c1C	13µM*	?	13µM*	?	-11.6%	-2.3%
C(=NN=C1c2ccccc2-c2ccccc21)c1c[nH]c2ccccc12	23.1µM*	18.9µM*	?	0.0%	?	6.7%
COc1ccc(OC)c(Nc2ncnc3c2nc2n3CCCC2)c1	nt	nt	nt	nt	-19.2%	-18.1%
CCOC(=O)c1sc2ccc(S(=O)(=O)N3CCOCC3)cc2c1N	i	i	i	-0.9%	18.0%	-8.9%
Clc1ccc(Nc2nc(Nc3ccc(Cl)cc3)nc(N3CCOCC3)n2)cc1	i	nt	i	nt	11.0%	-12.8%
COc1ccc(NC(=O)c2c(F)cccc2F)cc1S(=O)(=O)Nc1ccc(Br)cc1	10.3µM*	?	i	-32.7%	?	4.4%
CN(C)CCCNc1ncnc2ccc(-c3ccc4c(c3)OCO4)cc12	i	nt	i	nt	nt	nt
CCOC(=O)C1CCCCN1C(=O)c1cnn(-c2nccc(-c3cc(C)sc3C)n2)c1C1CC1 (stereo not given)	nt	i	nt	nt	nt	nt
O=C(C1CCCN(S(=O)(=O)c2cccc3nsnc23)C1)N1CCN(c2ccccc2Cl)CC1 (stereo not given)	i	i	?	-21.2%	14.1µM*	-36.3%
Cc1ccc2nc(N(Cc3cccnc3)C(=O)COc3ccccc3)sc2c1	nt	nt	nt	nt	0.1%	-1.6%
CCCOc1ccc(CN2C(=O)C(=O)c3cccc(C)c32)cc1	nt	nt	nt	nt	15.8µM*	-73.8%
COC(=O)c1ccc(OC(=O)CS(=O)c2ccccc2[N+](=O)[O-])cc1 (stereo not given)	i	i	i	7.1%	3.9%	-3.7%
COc1ccc2oc(C(=O)OCC(=O)NCCc3ccccc3)c(C)c2c1	i	i	i	0.1%	4.9%	9.1%
COc1cc(S(=O)(=O)Nc2cc(C)cc(C)c2)ccc1F	23.1µM*	i	i	-7.5%	?	-8.9%
